Assay results taken from PubChem BioAssay.
Values without a mark were called inactive.

Assay: S. pombe growth modifiers, basal conditions – strain 972, OD600, 24 h, no modulator, primary screen (AID 1090);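 also: basal condition with compound alone and no growth modifier present; test concentration not given here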
Details: S. pombe 972 growth, higher = more signal, called active from +8 up or from −8 down

Point of comparison: `C=C[C@H](OC)[C@@H](O)c1ccc(OC)c(O)c1`, z-score 0.242. Against it:
- CCOC(=O)C1=CCC(c2ccncc2)N(S(=O)(=O)c2ccc(C)cc2)C1 (stereo unspecified) — lower, -2.69
- COC(=O)[C@@]1(Cc2ccc(F)cc2)[C@H]2c3cc(C(=O)N4CCCC4)n(Cc4ccc(C(F)(F)F)nc4)c3C[C@H]2CN1C(=O)c1ccccc1 — higher, 1.17
- CC(C)(C)OC(=O)CC[C@@]1(C(N)=O)N=C(c2ccc(OCCCO)cc2)O[C@@H]1c1ccccc1CN=[N+]=[N-] — lower, -0.477
- C=CCNC(=O)[C@H]1[C@@H]2C(=O)O[C@@H](c3ccccc3)[C@@H](c3ccccc3)N2[C@@H](c2ccc(OCCO)cc2)[C@]12C(=O)N(C(=O)OCCOC)c1ccc(C#CCC(C(=O)OC)C(=O)OC)cc12 — higher, 1.07
- C=CCOC(=O)[C@H]1[C@@H]2C(=O)O[C@@H](c3ccccc3)[C@@H](c3ccccc3)N2[C@@H](c2ccc(OCCOC(=O)[C@@H]3C[C@@H]4C(=O)N[C@@H](Cc5ccccc5)C(=O)N4[C@@H]3c3ccc(O)cc3)cc2)[C@]12C(=O)Nc1ccc(I)cc12 — higher, 2.14
- CCN1C(=O)C2CC(=O)C3C(CN(S(=O)(=O)c4ccc(C)cc4)C3c3ccc(C)cc3)C2C1=O (stereo unspecified) — higher, 0.616
- C=C(C)C1CN([C@H](CO)c2ccccc2)C(=O)/C1=C\c1ccccc1 (stereo partly specified) — lower, -3.2
- C=C(COC)C(=O)CC[C@H](OC(C)=O)c1ccc(CO)o1 — lower, -0.603
- COC(=O)C(CC#Cc1ccc2c(c1)[C@]1(C(=O)N2)[C@H](C(=O)NC[C@H](O)c2ccccc2)[C@H]2C(=O)O[C@H](c3ccccc3)[C@H](c3ccccc3)N2[C@@H]1c1ccc(O)cc1)C(=O)OC — higher, 0.793
- CC[C@@H](O[Si](C#C[Si](C(C)C)(C(C)C)C(C)C)(C(C)C)C(C)C)c1cn(Cc2cccc(Cl)c2)nn1 — higher, 0.719
- COC(=O)C1=CC(c2ccc(CO)cc2)=CC(C2CC2)N(Cc2cc3c(cc2Br)OCO3)C=C1C(=O)OC (stereo unspecified) — lower, -2.47
- O=C(NCCN1CCOCC1)[C@@H]1c2ccccc2C(=O)N(CC23CC4CC(CC(C4)C2)C3)[C@H]1c1ccc(CO)cc1 — lower, -1.27
- COCCCNC(=O)[C@@]1(CCC(=O)OC(C)(C)C)N=C(c2ccc(OCCCO)cc2)O[C@H]1c1ccccc1 — lower, -0.629
- CN1C2C=C(c3ccc(CO)cc3)C(C3C(=O)N(C(N)=O)C(=O)C32)C1C1CC1 (stereo unspecified) — lower, -0.257
- N#Cc1ccc(NN2C(C(O)c3ccc(B(O)O)cc3)C=CC3CN(c4ccccc4)C(=O)C32)cc1 (stereo unspecified) — higher, 0.896
